{
  "source": "PubChem BioAssay (NCATS)",
  "key": {"[1]": {"assay": "Primary fluorescence-based thiol-reactive (MSTI) qHTS assay for identification of artifact compounds. (AID 1845221); note: nearly all actives have a fitted effect of over 65% in size; note: potency is the fitted concentration of half-maximal effect", "procedure,_shortened": "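In PBS pH 7.4 with 2% DMSO, each compound met 4 uM MSTI for one hour at ambient temperature, shielded from light, before fluorescence detection.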"}, "[2]": {"test_system": "Nanoluciferase (engineered Oplophorus gracilirostris luciferase)", "assay": "Primary Nanoluciferase (NLuc) qHTS assay for identification of artifact compounds. (AID 1845222); note: series mostly up to about 54 µM", "procedure,_shortened": "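Diluted conditioned medium from NLuc-expressing S16 cells treated with compounds for 15 min at room temperature, then Nano-Glo substrate added; luminescence read after 5 min. Percent inhibition versus no-enzyme and DMSO controls fitted to 4-parameter Hill equation.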"}, "[3]": {"assay": "Primary redox qHTS assay for identification of artifact compounds. (AID 1845223)", "procedure,_shortened": "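Redox-cycling detection via DTT (250 uM final) oxidation coupled to Amplex Red (25 uM)/HRP (250 mU/mL) in HBSS. 15 min preincubation plus 30 min after DTT, room temperature. Ex/Em 525/598 nm; 4-parameter Hill fit against DMSO and 10 uM DA3003.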"}},
  "note": "Records with an inconclusive call do not appear. A call without a number means that no potency is given here. The source made the active and inactive calls. Calls come from the whole dose curve; as a rule, active = well fitted curve in the direction sought with a large enough effect; inconclusive = small, poorly fitted or top-dose-only effect, or another doubt; inactive = no such curve, though single readings can be large; an effect the other way counts as inactive or inconclusive. Where a SMILES comes first, the peptide text is derived from it. The star is where a group is joined. Hexanoyl = CCCCCC(=O)*",
  "data": [
    {"compound": "CC(C)[C@@](O)(c1ccc2cc(OC(F)F)c(OC(F)F)cc2c1)c1cn[nH]n1", "values": [
      {"measurement": "Potency", "setting": "[1]", "result": "inactive"},
      {"measurement": "Potency", "setting": "[2]", "result": "inactive"},
      {"measurement": "Potency", "setting": "[3]", "result": "inactive"}
    ]},
    {"compound": "C[C@]1(C2CCCC2)Cc2cc(OCC(=O)O)c(Cl)c(Cl)c2C1=O", "values": [
      {"measurement": "Potency", "setting": "[1]", "result": "inactive"},
      {"measurement": "Potency", "setting": "[2]", "result": "inactive"},
      {"measurement": "Potency", "setting": "[3]", "result": "inactive"}
    ]},
    {"compound": "Cc1ccc2[nH]c(=O)c(C3=NN(C(=O)CCC(=O)O)C(c4ccc(Br)cc4)C3)c(-c3ccccc3)c2c1", "note": "(stereo not drawn)", "values": [
      {"measurement": "Potency", "setting": "[1]", "result": "inactive"},
      {"measurement": "Potency", "setting": "[2]", "result": "inactive"},
      {"measurement": "Potency", "setting": "[3]", "result": "inactive"}
    ]},
    {"compound": "C=CC1(C)CC=C2C(CCC3C(C)(C(=O)O)CCCC23C)C1", "note": "(stereo not drawn)", "values": [
      {"measurement": "Potency", "setting": "[1]", "result": "inactive"},
      {"measurement": "Potency", "setting": "[2]", "result": "inactive"},
      {"measurement": "Potency", "setting": "[3]", "result": "inactive"}
    ]},
    {"compound": "CC1CC(=O)C2=C(O1)OC1(C)CCC3C(C)(C)C4OC4C(=O)C3(C)C1C2", "note": "(stereo not drawn)", "values": [
      {"measurement": "Potency", "setting": "[1]", "result": "16.5 µM (active)"},
      {"measurement": "Potency", "setting": "[2]", "result": "inactive"}
    ]},
    {"compound": "CCC(C)/C=C(C)/C=C/C1=CC2=C(Cl)C(=O)C(C)(OC(C)=O)C(=O)C2=CN1CCCCC(N)C(=O)O", "note": "(stereo not drawn)", "values": [
      {"measurement": "Potency", "setting": "[1]", "result": "0.653 µM (active)"},
      {"measurement": "Potency", "setting": "[2]", "result": "inactive"}
    ]},
    {"compound": "H-DPPDPDRFYGMM-NH2", "values": [
      {"measurement": "Potency", "setting": "[1]", "result": "inactive"},
      {"measurement": "Potency", "setting": "[2]", "result": "inactive"}
    ]},
    {"compound": "CCCCCC(=O)N1CCC[C@H]1C(=O)N[C@@H](Cc1ccc(O)cc1)C(=O)OC", "note": "(Hexanoyl-Pro-Tyr-OMe)", "values": [
      {"measurement": "Potency", "setting": "[1]", "result": "inactive"},
      {"measurement": "Potency", "setting": "[2]", "result": "inactive"},
      {"measurement": "Potency", "setting": "[3]", "result": "inactive"}
    ]},
    {"compound": "CC1(C)CC[C@]2(C(=O)O)CC[C@]3(C)C(=CCC4[C@@]5(C)C[C@@H](O)[C@H](O)[C@@](C)(CO)C5CC[C@]43C)C2C1", "note": "(stereo partly drawn)", "values": [
      {"measurement": "Potency", "setting": "[1]", "result": "inactive"},
      {"measurement": "Potency", "setting": "[2]", "result": "inactive"}
    ]},
    {"compound": "NC(=O)NCCCC(NC(=O)Cc1ccccc1)C(=O)O", "note": "(stereo not drawn)", "values": [
      {"measurement": "Potency", "setting": "[1]", "result": "inactive"},
      {"measurement": "Potency", "setting": "[2]", "result": "inactive"},
      {"measurement": "Potency", "setting": "[3]", "result": "inactive"}
    ]},
    {"compound": "CC(C)=CCC(O)[C@](C)(O)C1[C@H](O)C[C@@]2(C)C3CC=C4C(C[C@H](O)[C@@H](O[C@@H]5O[C@H](CO)[C@@H](O)[C@H](O)[C@H]5O)C4(C)C)[C@]3(C)C(=O)C[C@]12C", "note": "(stereo partly drawn)", "values": [
      {"measurement": "Potency", "setting": "[1]", "result": "inactive"},
      {"measurement": "Potency", "setting": "[2]", "result": "inactive"}
    ]}
  ]
}
